Test results from the OligoGym collection.
Also: reference of the scale not given here.

The sequences below were run against C20orf54 (assay: pooled miR-30 sensor sort-seq; sequence = guide strand). Settings: shRNA.
Work on TTGACGTAACTGAGGCAGCCGC yielded a sensor-assay potency score (higher = more potent) of -1.38. In the case of TTATCTGCTTGTCTTGTAGAAG, the sensor-assay potency score (higher = more potent) was -1.04. Work on TGAAGAGGTGCAGTCCACCAGG yielded a sensor-assay potency score (higher = more potent) of -0.698. TATCTCAGTGACATTGACGCAG showed a sensor-assay potency score (higher = more potent) of 0.229. Sequence TTCTCCTCTAGATACCCCTGGC has a sensor-assay potency score (higher = more potent) of -0.528. TTGCAGAAGTCCGCGGACGAGA was tested, and the sensor-assay potency score (higher = more potent) was -1.3. TATCGTTATCTGCTTGTCTTGT showed a sensor-assay potency score (higher = more potent) of 0.0273. In the case of TTTCTCCTCTAGATACCCCTGG, the sensor-assay potency score (higher = more potent) was 0.0398.

The sequences below were run against C21orf70 in the same assay as above. Settings: shRNA.
Work on TTCTTGGGCAAAACGGTCTTGG yielded a sensor-assay potency score (higher = more potent) of -0.889. In the case of ATTTTCTGCAACCATTGCTCAC, the sensor-assay potency score (higher = more potent) was -1.16. For TCCAGCTTCTGCACCAAGGCGC, the sensor-assay potency score (higher = more potent) was -0.982. TTTATTGAGCCCCACAACCGAC was tested, and the sensor-assay potency score (higher = more potent) was -1.2. TTCTGCACCAAGGCGCTGGGGT gave a sensor-assay potency score (higher = more potent) of -0.84. TTCGATTTTCTGCAACCATTGC gave a sensor-assay potency score (higher = more potent) of -1.09. With TTGAGCCCCACAACCGACCAGA the sensor-assay potency score (higher = more potent) was -0.652. TTTTCTGCAACCATTGCTCACG was tested, and the sensor-assay potency score (higher = more potent) was -0.501. TTGCTCACGCCTCAGCTTCATT gave a sensor-assay potency score (higher = more potent) of -1.27. Work on TTTTATGGCTTCGATTTTCTGC yielded a sensor-assay potency score (higher = more potent) of -0.59. Work on TTGGTGTTGATGAACGCCCAGT yielded a sensor-assay potency score (higher = more potent) of -0.833. Sequence TCTTCCAGCTGCATCTGCCGGG has a sensor-assay potency score (higher = more potent) of -0.496.
